Assay outcomes (PubChem BioAssay)
TDP1 cell noCPT: qHTS for Inhibitors of human tyrosyl-DNA phosphodiesterase 1 (TDP1): qHTS in cells in absence of CPT; Potency, µM (highest dose often 46.2 µM), inactives show at the top dose activity change, negative = growth inhibition, hits mostly inhibitors; 420,000 compounds, 15% hits; DT40 Tdp1-/- hTDP1 cells, no CPT, ATP luminescence, 48 h; also: % is scaled to controls: 0 for no effect and ±100 for the full control effect; nearly all actives have a fitted effect of over 55% in size
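Cells were dispensed at 400 per well, compounds added by pin tool, plates incubated ≥48 hr at 37 °C, then CellTiter-Glo added for 30 min at room temperature before luminescence reading. Line: DT40 Tdp1-/- complemented with hTDP1; camptothecin omitted.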
HepG2 viability: HepG2 cytotoxicity, counter-screen for TGF-b inhibitors. 410,000 compounds, 0.76% hits. HepG2 CAGA-GFP viability, ATP luminescence, 18 h. Potency, µM (top dose mostly 46.1 µM), for inactives: top-dose activity change, negative = cytotoxicity, actives largely listed as cytotoxic. AID 588856
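CellTiter-Glo luminescence gave cytotoxicity after 18 hours at 37 degrees C. The cells were HepG2 CAGA-GFP in 1% FBS DMEM, stimulated with 500 pg/mL TGF-beta after compound addition. %Activity was normalised to no-cell wells (complete cell-killing) and DMSO (no toxicity), and curves were fitted and classified.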
TGFb SMAD3 inh: blocks TGF-b signaling. AID 588855. Potency, µM (top dose mostly 46.1 µM), for inactives: top-dose activity, negative = inhibition, hits mostly inhibitors. HepG2 CAGA-GFP TGF-b/SMAD3 reporter, GFP fluorescence, 18 h; TGF-beta stimulated, 500 pg/mL final. 410,000 compounds, 1.2% hits; also: % is scaled to controls: 0 for no effect and ±100 for the full control effect; nearly all actives have a fitted effect of over 65% in size
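Smad-responsive CAGA-GFP expression was quantified in HEPG2 cells exposed to compounds and 500 pg/mL final TGF-beta for 18 h at 37 degrees C; unstimulated wells defined full inhibition.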
HT1080NT lethal: kills 2HG-producing HT-1080-NT fibrosarcoma cells; HT-1080-NT fibrosarcoma viability, CellTiter-Glo ATP luminescence, 48 h; Potency, µM (top dose mostly 46.1 µM), for the others: at the top dose activity, negative = less viability, most hits filed as cytotoxic; 360,000 compounds, 1.6% hits;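 also: NT is the 2HG producing partner of a matched IDH1 knockdown line; 0% = DMSO-treated cells and -100% = media-only wells without cells; nearly all actives have a fitted effect of over 55% in size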
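Read-out is CellTiter-Glo luminescence after 10 minutes at room temperature, following 48 hours' compound treatment of HT-1080-NT cells (750 cells/well, RPMI, 5% FBS, 37 degrees C).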
DT40 TDP1 CPT: DT40-hTDP1 cell growth loss with CPT. chicken DT40 Tdp1-/-;hTDP1 cells + 20 nM CPT, ATP luminescence, 48 h. Potency, µM (doses to about 46.2 µM), inactives show at the top dose activity change, negative = growth inhibition, hits mostly inhibitors. 420,000 compounds, 12% hits. AID 686979; also: % is scaled to controls: 0 for no effect and ±100 for the full control effect; nearly all actives have a fitted effect of over 55% in size
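Chicken DT40 Tdp1-/- cells stably complemented with human TDP1 were seeded at 400 cells/well in medium containing 20 nM camptothecin, exposed to pin-transferred compounds, and grown at 37 °C for at least 48 hr. Viability was read as ATP luminescence.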
HT1080 IDH1KD tx: toxicity to HT-1080 IDH1 knockdown cells (counter line); HT-1080 IDH1 knockdown viability, ATP luminescence, 48 h; Potency, µM (titrated, usually from 46.1 µM), for the others: at the highest dose activity, negative = toxicity, usual class: cytotoxic; 360,000 compounds, 2% hits;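 also: 0% = DMSO wells and -100% = cell-free medium wells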
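In this qHTS, HT-1080 cells depleted of IDH1 are exposed for 48 h at 37 °C to compound titrations. Toxicity is scored from CellTiter-Glo luminescence, with DMSO as full viability and medium alone as none.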
Numbers without * were called inactive; ? = inconclusive; · = no result given; ! = repeats disagree. Most compounds without a hit are left out; they make up all but 17% or so of the library. Calls follow the shape of the dose curve; as a rule, active = well fitted curve in the direction sought with a large enough effect; inconclusive = small, poorly fitted or top-dose-only effect, or another doubt; inactive = no such curve, though single readings can be large; an effect the other way counts as inactive or inconclusive. Potency is read from the fitted curve at half-maximal effect.

SMILES | TDP1 cell noCPT | HepG2 viability | TGFb SMAD3 inh | HT1080NT lethal | DT40 TDP1 CPT | HT1080 IDH1KD tx
[O-][n+]1c2ccccc2[n+]([O-])c2cc(O)ccc21 | 13µM* | -41% | -2% | -18% | 9.2µM* | -20%
CN1CCN(C(CNC(=O)C(=O)Nc2ccc3c(c2)OCCO3)c2ccc(F)cc2)CC1 (stereo not drawn) | -29% | 4% | -15% | -22% | -6% | -1%
O=C(CCN1CCCC1=O)NC1CCCc2c1cnn2-c1ccc(F)cc1F (stereo not drawn) | -23% | 6% | -11% | 0% | -10% | 0%
CCC(C(=O)NC(C)(C)C)N(C(=O)Cn1nnc(-c2ccccc2F)n1)c1cccc2c1CCCC2 (stereo not drawn) | 18µM* | -9% | -9% | 5% | ? | 4%
CCC(C)(C)c1ccc(Oc2ccc(N)cc2)cc1 | ? | -23% | ? | 16µM* | -11% | ?
CN1C2CCC1/C(=C\c1ccccc1F)C(=O)/C2=C/c1ccccc1F | ? | -27% | 0% | ? | ? | 12µM*
CC1CCCCN1S(=O)(=O)c1ccc(C(=O)Nc2ccccc2-c2nc3ccccc3[nH]2)cc1 (stereo not drawn) | 15µM* | -31% | 0% | -13% | 21µM* | -30%
CC(C)c1ccc(OCC(=O)N(Cc2cccs2)C2CCS(=O)(=O)C2)cc1 (stereo not drawn) | ? | -1% | 9% | · | ? | ·
CC1(C(=O)Nc2ccccc2)Cc2c(-c3ccc4c(c3)OCO4)ccnc2O1 (stereo not drawn) | -13% | -3% | 10% | ? | ? | ?
CCN(CCCNC(=O)c1cc2c(-c3cccc(OC)c3)nn(C)c2s1)Cc1ccccc1 | ? | -14% | -3% | ? | 9.2µM* | ?
C=C(C)Cn1c(SCC)nc2ccccc2c1=O | 10µM*! | -5% | ? | 5% | ? | 11%
CC1=C/C(=N\NC(=S)Nc2cccnc2)CC(C)(C)C1 | 2.1µM* | -27% | ? | -19% | 1.3µM* | -12%
COc1ccccc1CNC(=O)COC(=O)Cn1cnc2c1c(=O)n(C)c(=O)n2C | -11% | -1% | -2% | 9% | -4% | 9%
CC(=O)c1ccc(NC(=O)Nc2ccc3snnc3c2)cc1 | 21µM* | -44% | -20% | · | 12µM* | ·
N#CC1(c2nc3ccccc3[nH]2)CC1c1ccc2c(c1)OCO2 (stereo not drawn) | -2% | -5% | -1% | -8% | -19% | -2%
Cc1cc2oc(=O)cc(Cn3ccnc3)c2cc1C | -4% | -2% | 4% | 1% | 8% | -6%
CC(C)CC(NS(=O)(=O)OCC(Cl)(Cl)Cl)c1ccccc1 (stereo not drawn) | 16µM* | -103% | ? | ? | ? | -26%
CC1CCN(Cc2c(C(=O)N3CCc4ccccc4C3)nc3ccc(Cl)cn23)CC1 | ? | -21% | -7% | -8% | 21µM* | -7%
O=C(NC1CCCc2ccccc21)c1ccc2c(c1)sc1nc(-c3ccccc3)cn12 (stereo not drawn) | 18µM* | -1% | -3% | · | 8.2µM* | ·
COc1ccc(CNc2oc(/C=C/c3cccc(OC)c3)nc2C#N)cc1 | 23µM* | -17% | ? | · | 23µM* | ·
Cc1ccc(CN2CCC(CNC(=O)Nc3c(C)cccc3C)C2)cc1 (stereo not drawn) | -9% | -21% | -27% | · | -24% | ·
COC(=O)c1ccsc1NC(=O)CCS(=O)(=O)c1ccccc1 | ? | -5% | -29% | -1% | ? | 2%
CCCCCC[n+]1c(-c2ccc(Cl)cc2Cl)csc1Nc1ccccc1 | 23µM* | -2% | 5% | 4% | ? | 2%
Cn1nc(C(=O)N2CCC(C(N)=O)CC2)c2c1-c1ccccc1SC2 | ? | -12% | 4% | 6% | ? | 0%
O=c1c2sc3ccccc3c2n(Cc2cccc(C(F)(F)F)c2)c(=O)n1Cc1ccc(F)cc1 | ? | -4% | -26% | · | ? | ·
SMILES | TDP1 cell noCPT | HepG2 viability | TGFb SMAD3 inh | HT1080NT lethal | DT40 TDP1 CPT | HT1080 IDH1KD tx
CCOc1ccccc1C(=O)Nc1nc2c(s1)CC(C)CC2 (stereo not drawn) | 21µM* | -46% | -2% | · | ? | ·
COc1ccc(S(=O)(=O)N(C)C)cc1NC(=O)COc1ccc2c(c1)CCC2 | ? | -41% | -2% | -9% | -22% | -11%
O=C(Cn1c(=O)n(Cc2ccco2)c(=O)c2sc3ccccc3c21)Nc1ccc(F)cc1F | 10µM* | 3% | -10% | · | ? | ·
Cn1c(=O)c(=O)n(C)c2cc(S(=O)(=O)NCCOc3ccccc3)ccc21 | -9% | -7% | 13% | 0% | -8% | 1%
CCc1cccc(NC(c2ccccc2)c2nnc(-c3ccccc3F)o2)c1 (stereo not drawn) | 21µM* | -4% | ? | · | ? | ·
COc1cccc(C(=O)Nc2ccccc2C(=O)OCc2cc(=O)n3c4c(sc3n2)CCCC4)c1 | 16µM* | -9% | -25% | · | ? | ·
CCOc1ccc(N=C2C(=O)Nc3ccc(C)c(Br)c32)cc1 | ? | 1% | 3% | -4% | ? | 1%
CCc1cc2c3c(c1)C(C)CC(C)(C)N3C(=O)/C2=C1\SC(=O)NC1=O (stereo not drawn) | ? | 32% | 24% | 1% | 8% | ?
COc1cccc(CNCCSc2nnnn2C)c1OC | -1% | 6% | 2% | -16% | -9% | -3%
